Experimental data as given in PubChem BioAssay (NCATS).
Inconclusive results are not listed. Where a call stands in place of a potency, no number is given. Calls of active or inactive are those of the source. Calls follow the shape of the dose curve; as a rule, active = well fitted inhibition curve with a large enough effect; inconclusive = small, poorly fitted or top-dose-only effect; inactive = flat fitted curve, though single readings scatter.

system: Zika virus NS2B-NS3 protease; assay: Primary screen GU AMC qHTS for Zika virus inhibitors (AID 1347154); conditions: Zika NS2B-NS3 unlinked protease, AMC fluorogenic substrate; series mostly up to 54.1 µM; also: nearly all actives have a fitted effect of over 70% in size
Procedure, shortened: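 Unlinked Zika NS2B hydrophilic domain/NS3 protease domain noncovalent complex (25 nM final) in 10 mM Tris-HCl pH 8.0, 0.01% Tween 20, with AMC peptide substrate. Fluorescence (ex 340, em 450 nm) change over 15 min, room temperature; percent inhibition fitted to 4-parameter Hill equation.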

Row | SMILES | Potency | activity change, negative = inhibition
1 | CN(C)CCN1C(=O)c2cccc3cc(N)cc(c23)C1=O | inactive | 
2 | NS(=O)(=O)OC[C@@H]1C[C@@H](n2ccc3c(N[C@H]4CCc5ccccc54)ncnc32)C[C@H]1O | inactive | 
3 | CCC(C=C[C@@H]1OC(=O)C=C[C@H]1C)=C[C@H](C)CC=CC(C)=C[C@@H](C)C(=O)[C@@H](C)[C@H](O)[C@@H](C)CC(C)=CC(=O)O |  | 23.8% [at 2.16 µM] (inactive)
4 | CC(C)(C)[C@H](NC(=O)c1ccc(N)c(Cl)c1)C(=O)N1CCC[C@@H]1C(=O)N[C@H](C#N)CC(=O)O |  | 6.17% [at 6.83 µM] (inactive)
5 | COC(=O)[C@H](CCCN=C(N)N)NS(=O)(=O)c1ccc(C)cc1 | inactive | 
6 | CCOC(=O)N1CCN([N+]([O-])=NOc2ccc([N+](=O)[O-])cc2[N+](=O)[O-])CC1 | inactive | 
7 | NC(=O)N1CCC(CC(=O)N2CCC([C@H]3c4ncc(Br)cc4CCc4cc(Cl)cc(Br)c43)CC2)CC1 | inactive | 
8 | c1ccc(CNc2nc(NCc3ccccc3)c3ccccc3n2)cc1 | inactive | 
9 | C[C@]12CCC(=O)C=C1[C@@H]1CC1[C@H]1[C@H]3[C@@H]4C[C@H]4[C@@]4(CCC(=O)O4)[C@@]3(C)CC[C@H]12 (stereo partly drawn) | inactive | 
10 | C=CC(=O)N1CCc2ccc(-n3c(=O)ccc4cnc5ccc(-c6cnn(C)c6)cc5c43)cc21 | inactive | 
11 | Cc1onc(-c2ccccc2)c1C(=O)N[C@@H]1C(=O)N2[C@@H](C(=O)O)C(C)(C)S[C@@H]12 | inactive | 
12 | OCC(O)C(O)C(O)CO (stereo not drawn) | inactive | 
13 | O=C(O)CCCCCC(=O)NN=C1CCCC1 | inactive | 
